We go through five molecules from PubChem BioAssay.

The subject of assay [1] is Plasmodium falciparum Sir2 (PF13_0152, Sir2A). The assay can be described thus: Plasmodium falciparum Sir2A binding compounds – biochemical, small-molecule microarray, 635 nm fluorescence, primary screen (AID 1098).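 Further: score merges spot fluorescence intensity with its signal-to-noise ratio.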 Particulars: fluorescence 635 nm, higher = more signal.
A short description of assay [2]: probe aDKK1 binding to arrayed compounds – biochemical, biotinylated probe, 635/667 nm fluorescence, primary screen (AID 1099).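 Further: score merges 667nm spot fluorescence with signal to noise across triplicate slides.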 Particulars: small-molecule microarray, higher = more signal.
Assay [3] in a line: probe aCHRDL2 binding to arrayed compounds – biochemical, biotinylated probe, 635/667 nm fluorescence, primary screen (AID 1100). As to conditions: small-molecule microarray, higher = more signal.
Assay [4] is described as follows: change in splice reporter luminescence, either direction, cell-based, HEK293, spliceosome inhibition project, primary screen (AID 1101).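 Further: HEK293 cells carrying a splicing-competent luciferase reporter gene; test concentration not given here.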 Particulars: HEK293 splicing luciferase reporter, 24 h, higher = more signal, called active from +8 up or from −8 down. For orientation: A reporter such as luciferase makes a cellular process visible.
The target of assay [5] is Fibroblast growth factor 10 (Homo sapiens) (UniProt O15520). The experiment in a line: compounds binding fibroblast growth factor 10 – biochemical, small-molecule microarray, 635 nm fluorescence, primary screen (AID 1102). As to conditions: FGF10 binding, fluorescence 635 nm, higher = more signal.
Fibroblast growth factor 10 (Homo sapiens), sequence (O15520 whole entry, looked up): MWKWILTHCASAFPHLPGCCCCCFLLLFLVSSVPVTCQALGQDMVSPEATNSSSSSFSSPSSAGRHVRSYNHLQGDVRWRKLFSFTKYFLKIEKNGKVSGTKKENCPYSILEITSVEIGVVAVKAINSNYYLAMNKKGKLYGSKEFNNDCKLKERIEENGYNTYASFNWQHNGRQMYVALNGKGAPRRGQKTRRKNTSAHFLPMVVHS
Assay [6] concerns glycogen synthase kinase-3 (GSK3A per assay name; protocol says GSK3B). The experiment in a line: compounds binding glycogen synthase kinase-3 – biochemical, small-molecule microarray, 635 nm fluorescence, GSK3A, primary screen (AID 1103). Further: the record names both GSK3A and GSK3B. Particulars: fluorescence 635 nm, higher = more signal.
For assay [7], the target named is Epidermal growth factor receptor (Homo sapiens) (UniProt P00533). The experiment in a line: compounds binding epidermal growth factor receptor – biochemical, small-molecule microarray, 635 nm fluorescence, primary screen (AID 1104).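 Further: score merges 667 nm emission intensity with spot signal to noise over triplicate slides.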 As to conditions: EGFR binding, higher = more signal.
Epidermal growth factor receptor (Homo sapiens), sequence (P00533 whole entry, looked up): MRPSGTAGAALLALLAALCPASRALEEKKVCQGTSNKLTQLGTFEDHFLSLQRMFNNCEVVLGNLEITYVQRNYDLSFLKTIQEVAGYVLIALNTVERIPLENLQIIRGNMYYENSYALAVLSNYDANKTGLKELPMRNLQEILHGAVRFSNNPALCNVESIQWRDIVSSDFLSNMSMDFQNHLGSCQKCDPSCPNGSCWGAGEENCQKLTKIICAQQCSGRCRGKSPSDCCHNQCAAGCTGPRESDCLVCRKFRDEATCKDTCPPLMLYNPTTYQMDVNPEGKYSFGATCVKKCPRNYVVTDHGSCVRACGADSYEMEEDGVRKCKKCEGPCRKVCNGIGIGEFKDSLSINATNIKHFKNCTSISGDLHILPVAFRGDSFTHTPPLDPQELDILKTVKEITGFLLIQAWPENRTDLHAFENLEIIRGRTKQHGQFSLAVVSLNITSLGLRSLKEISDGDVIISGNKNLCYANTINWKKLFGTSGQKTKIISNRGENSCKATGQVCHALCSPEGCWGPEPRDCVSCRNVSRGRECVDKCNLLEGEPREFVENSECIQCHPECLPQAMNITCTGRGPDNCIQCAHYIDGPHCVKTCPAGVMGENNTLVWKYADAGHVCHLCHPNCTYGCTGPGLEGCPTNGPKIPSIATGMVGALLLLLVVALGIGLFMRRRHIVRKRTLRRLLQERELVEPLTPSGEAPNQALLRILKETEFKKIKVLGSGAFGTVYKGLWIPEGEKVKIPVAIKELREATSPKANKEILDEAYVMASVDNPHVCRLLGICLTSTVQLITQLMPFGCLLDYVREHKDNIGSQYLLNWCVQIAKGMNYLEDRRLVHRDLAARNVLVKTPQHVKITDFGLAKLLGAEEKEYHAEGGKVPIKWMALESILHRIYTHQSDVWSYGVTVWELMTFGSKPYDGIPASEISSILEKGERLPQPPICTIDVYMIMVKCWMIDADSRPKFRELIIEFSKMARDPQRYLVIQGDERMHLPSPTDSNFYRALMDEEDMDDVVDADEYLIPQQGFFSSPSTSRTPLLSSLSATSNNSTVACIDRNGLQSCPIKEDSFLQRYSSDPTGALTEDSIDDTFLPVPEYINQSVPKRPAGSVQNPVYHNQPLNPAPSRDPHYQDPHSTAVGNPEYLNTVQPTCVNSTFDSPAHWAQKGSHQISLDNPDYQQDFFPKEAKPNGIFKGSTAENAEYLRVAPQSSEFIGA
Assay [8] addresses Follistatin-related protein 3 (Homo sapiens) (UniProt O95633). The experiment in a line: compounds binding follistatin-related protein 3 – biochemical, small-molecule microarray, 635 nm fluorescence, primary screen (AID 1105).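 Further: score merges emission near 667 nm and signal to noise per printed spot across three slides.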 Particulars: FSTL3 binding, higher = more signal.
Assay [9] has as its target Dickkopf-related protein 1 (Homo sapiens) (UniProt O94907). The experiment in a line: small molecules binding DKK1 protein – biochemical, small-molecule microarray, 635 nm fluorescence scan, primary screen (AID 1106).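 Further: score merges emission near 667 nm with signal to noise over three replicate slides.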 As to conditions: higher = more signal.
The subject of assay [10] is Inhibin beta A chain (activin A). The experiment in a line: small molecules binding activin A – biochemical, small-molecule microarray, 635 nm fluorescence scan, primary screen (AID 1107).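 Further: mouse activin A protein probed at 4.33 µg/mL on printed slides; score merges bound-protein fluorescence near 667 nm with spot signal-to-noise.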 Particulars: INHBA, higher = more signal.
The subject of assay [11] is Human papillomavirus type 1a protein E7 (residues 44-93). The assay can be described thus: small molecules binding HPV E7 44-93 – biochemical, small-molecule microarray, residues 44-93, 635 nm fluorescence, primary screen (AID 1108).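 Further: E7 fragment applied at 1 µg/mL in TBST for 1 h at 4 C; score combines spot fluorescence with its signal to noise ratio.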 As to conditions: fluorescence 635 nm, higher = more signal.
Assay [12] in a line: hepatitis C replication reporter changes, two-sided – Huh7 cells, luciferase reporter, HCV replication inhibitor project, primary screen (AID 1109).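 Further: huh7 hepatoma cells harbouring a luciferase neomycin HCV replicon reporter; luciferase luminescence as measure of HCV replicon replication; test concentration not given here.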 Particulars: Huh7 HCV replicon luciferase reporter, 48 h; higher = more signal.
Assay [13] concerns the target Left-right determination factor 2 (Homo sapiens) (UniProt O00292). The assay can be described thus: small molecules binding LEFTY2 protein – biochemical, small-molecule microarray, 635 nm fluorescence scan, primary screen (AID 1110). Particulars: higher = more signal.
The target in assay [14] is Calmodulin-1 (Homo sapiens) (UniProt P0DP23). The experiment in a line: small molecules binding calmodulin-1 with EGTA – biochemical, small-molecule microarray, Cy5-labelled CALM1, profiling panel (AID 1111).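 Further: labelled calmodulin applied in Tris saline Tween buffer holding calcium plus EGTA and DTT.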 Particulars: Cy5-CALM1 binding fluorescence, higher = more signal.
Assay [15] shares this target. The assay can be described thus: small molecules binding Ca-loaded calmodulin-1 – biochemical, small-molecule microarray, Cy5-labelled CALM1, plus calcium, artefact control for SMM control-protein annotation, profiling panel (AID 1112).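 Further: score merges spot fluorescence with signal to noise from triplicate slides.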 Particulars: Cy5-CALM1 binding fluorescence, higher = more signal.
Assay [16] can be described thus: probe aWnt5a binding to arrayed compounds – biochemical, biotinylated probe, 635/667 nm fluorescence, primary screen (AID 1113).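 Further: score merges 667 nm fluorescence intensity with signal-to-noise per printed feature.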 As to conditions: small-molecule microarray, higher = more signal.
The nature of assay [17]: probe aShh binding to arrayed compounds – biochemical, biotinylated probe, 635/667 nm fluorescence, primary screen (AID 1114).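 Further: probe is biotin-labelled aShh protein from a stem cell growth factor screen; measures binding of labelled protein to compounds printed on the slide; score merges feature fluorescence at 667 nm with signal-to-noise.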 As to conditions: small-molecule microarray, higher = more signal.
Assay [18] in a line: probe aNog binding to arrayed compounds – biochemical, biotinylated probe, 635/667 nm fluorescence, primary screen (AID 1115).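 Further: probe is biotinylated aNog protein used at 0.15 µg/mL for 1 h at 4 C; z-score combines 667 nm fluorescence of each spot with its signal to noise.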 As to conditions: small-molecule microarray, higher = more signal.
Assay [19] deals with Torsin-1A-interacting protein 1 (Homo sapiens) (UniProt Q5JTV8). The experiment in a line: compound microarray binding of lysate hLAP1 – cell lysate, small-molecule microarray, COS7 lysate, 635/667 nm fluorescence, primary screen (AID 1116). As to conditions: 635 nm fluorescence, higher = more signal.
Torsin-1A-interacting protein 1 (Homo sapiens), sequence (Q5JTV8 whole entry, looked up): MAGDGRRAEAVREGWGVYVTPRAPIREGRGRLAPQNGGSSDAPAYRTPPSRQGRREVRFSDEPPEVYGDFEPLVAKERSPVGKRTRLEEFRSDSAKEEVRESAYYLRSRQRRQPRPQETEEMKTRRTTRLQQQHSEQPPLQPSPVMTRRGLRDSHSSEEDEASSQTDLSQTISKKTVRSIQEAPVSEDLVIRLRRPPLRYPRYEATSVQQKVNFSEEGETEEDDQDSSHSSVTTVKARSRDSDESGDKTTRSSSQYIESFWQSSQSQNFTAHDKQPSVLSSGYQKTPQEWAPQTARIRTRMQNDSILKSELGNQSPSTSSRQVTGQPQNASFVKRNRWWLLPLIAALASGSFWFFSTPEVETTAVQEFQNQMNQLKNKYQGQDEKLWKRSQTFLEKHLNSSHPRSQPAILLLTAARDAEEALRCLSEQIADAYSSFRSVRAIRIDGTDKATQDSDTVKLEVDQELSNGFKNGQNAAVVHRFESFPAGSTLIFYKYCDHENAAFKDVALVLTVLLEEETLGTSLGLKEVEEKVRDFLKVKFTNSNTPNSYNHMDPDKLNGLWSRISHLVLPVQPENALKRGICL
The target of assay [20] is Alpha-bungarotoxin (Bungarus multicinctus) (UniProt P60615). The assay can be described thus: compounds binding labelled alpha-BTX control protein – biochemical, small-molecule microarray, Alexa647 label, 635/667 nm fluorescence, artefact control for SMM control protein annotation, profiling panel (AID 1117). As to conditions: alpha-BTX-A647 binding fluorescence, higher = more signal.
Alpha-bungarotoxin (Bungarus multicinctus), sequence (P60615 whole entry, looked up): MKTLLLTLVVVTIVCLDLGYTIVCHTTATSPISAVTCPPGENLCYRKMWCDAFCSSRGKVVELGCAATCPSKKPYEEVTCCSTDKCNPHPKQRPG

The source made the active and inactive calls.

Dickkopf-related protein 1 (Homo sapiens), sequence (O94907 whole entry, looked up): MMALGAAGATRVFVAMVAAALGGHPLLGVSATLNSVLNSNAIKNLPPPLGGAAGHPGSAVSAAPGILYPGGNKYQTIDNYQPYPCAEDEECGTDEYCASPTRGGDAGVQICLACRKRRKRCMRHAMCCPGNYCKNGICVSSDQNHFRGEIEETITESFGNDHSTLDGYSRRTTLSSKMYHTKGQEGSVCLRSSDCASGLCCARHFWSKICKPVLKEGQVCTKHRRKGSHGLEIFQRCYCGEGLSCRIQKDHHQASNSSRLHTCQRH
Follistatin-related protein 3 (Homo sapiens), sequence (O95633 whole entry, looked up): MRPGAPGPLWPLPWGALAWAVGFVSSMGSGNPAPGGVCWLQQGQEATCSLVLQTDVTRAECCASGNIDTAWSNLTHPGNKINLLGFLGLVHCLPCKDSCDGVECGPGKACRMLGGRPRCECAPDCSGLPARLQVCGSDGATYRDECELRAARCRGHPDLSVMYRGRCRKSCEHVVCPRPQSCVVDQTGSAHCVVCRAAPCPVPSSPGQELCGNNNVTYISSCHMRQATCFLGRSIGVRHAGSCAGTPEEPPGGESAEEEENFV
Left-right determination factor 2 (Homo sapiens), sequence (O00292 whole entry, looked up): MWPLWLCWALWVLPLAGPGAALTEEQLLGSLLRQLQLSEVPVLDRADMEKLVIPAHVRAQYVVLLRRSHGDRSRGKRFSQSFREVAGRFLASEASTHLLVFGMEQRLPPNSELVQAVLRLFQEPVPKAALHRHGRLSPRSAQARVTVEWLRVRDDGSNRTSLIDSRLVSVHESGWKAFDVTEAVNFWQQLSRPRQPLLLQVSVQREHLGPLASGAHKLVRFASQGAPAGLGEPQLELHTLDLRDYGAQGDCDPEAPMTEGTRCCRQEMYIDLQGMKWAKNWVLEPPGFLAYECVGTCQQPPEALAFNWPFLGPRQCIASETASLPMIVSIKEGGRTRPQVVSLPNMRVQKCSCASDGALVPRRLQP

Consider `COCCOC(=O)N1C(=O)[C@@]2(c3cc(C#CC4(O)CCCCCC4)ccc31)[C@H](C(=O)N1CCCCCCC1)[C@H]1C(=O)O[C@H](c3ccccc3)[C@H](c3ccccc3)N1[C@@H]2c1ccc(O)cc1`, for which the composite z-score in [1] came to 1.26; in assay [2] it was 2.22; in [3] it was 1.55; in [5], 0.808; in [6], 1.11; in [7], 0.251. The composite z-score amounted to 1.34 in assay [8]; 0.716 in assay [9]; 1.89 in [10]; 0.554 in assay [11]; 0.333 in assay [13]; 1.31 in assay [14]. For the same molecule, the composite z-score was 0.639 in assay [15]; 0.629 in assay [16]; 1.9 in assay [17]; 2.13 in assay [18]; 3.24 in [19]; 1.73 in [20]. The results for the z-score in assay [4] and in [12] were -0.0148 (inactive) and -0.937, respectively.
Regarding `COc1ccc([Si](C)(C)[C@@H]2[C@@H](CC(=O)N(CCO)Cc3ccccc3)O[C@]3(C(=O)N(Cc4cccc(N5CCC5=O)c4)c4ccccc43)[C@H]2C)cc1`, the composite z-score in [1] was 1.41; in assay [2], -0.163; in assay [3], -0.229; in assay [5] it was 1.07; in assay [6], 0.583; in [7], 0.475. In addition, the composite z-score in assay [8] is 0.875; in [9], 0.313; in assay [10] it was 0.552; in assay [11], 0.411; in assay [13], 0.571; in assay [14] it was -0.0736. The composite z-score in [15] is -0.322; in assay [16] it was -0.0718; in assay [17], -0.0709; in [18], -0.411; in [19], 1.28; in assay [20] it was 0.508. The z-score in [4] was -0.732 (inactive); in assay [12], -3.81.
For the molecule `COC(=O)[C@@]1(Cc2ccccc2CN=[N+]=[N-])N=C(c2ccc(OCCCO)cc2)O[C@H]1c1ccccc1N=[N+]=[N-]`, the composite z-score in assay [1] was 1.31; in assay [2] it was 0.244; in assay [3], 0.973; in assay [5], 0.752; in [6], -0.381; in assay [7], -0.0185. The composite z-score was -0.0661 in assay [8]; -0.608 in [9]; 0.948 in assay [10]; 1.02 in assay [11]; -0.453 in assay [13]; 0.173 in assay [14]. In addition, the composite z-score was -0.17 in assay [15]; -0.129 in assay [16]; -0.203 in assay [17]; 2.32 in assay [18]; 0.0753 in assay [19]; 0.45 in [20]. The z-score was -0.298 (inactive) in assay [4] and -1.53 in assay [12].
Take `COc1cc2c(cc1OC)CN(C(=O)[C@H]1[C@@H]3C(=O)O[C@@H](c4ccccc4)[C@@H](c4ccccc4)N3[C@@H](c3ccc(O)cc3)[C@]13C(=O)Nc1ccc(C#CC4(O)CCCCCC4)cc13)CC2`: the composite z-score amounted to 1.75 in [1]; 0.458 in assay [2]; 0.46 in assay [3]; 1.4 in [5]; 1.36 in assay [6]; 0.853 in [7]. The composite z-score in assay [8] came to 1.46; in assay [9], 1.1; in [10], 0.616; in assay [11], 1.4; in [13], 1.36; in assay [14], 2.21. In addition, the composite z-score in [15] was 1.2; in assay [16] it was 0.808; in assay [17] it was 0.382; in [18], 2.35; in [19] it was 3.48; in [20], 2.79. Moreover, the z-score in [4] is -0.81 (inactive); in [12] it was -1.47.
In the case of `CO[C@H]1COC(=O)CC=C[C@H](C)[C@@H](OC)COC(=O)CC=C[C@@H]1C`, the composite z-score is 0.697 in assay [1]; -0.546 in assay [2]; -1.11 in [3]; 0.597 in assay [5]; 0.309 in [6]; 0.751 in assay [7]. Besides, the composite z-score in assay [8] was 0.522; in assay [9] it was 0.991; in [10], 0.716; in assay [11], -0.366; in assay [13], 0.724; in assay [14], -1.61. Moreover, the composite z-score in assay [15] was -1.87; in assay [16], -0.181; in [17], 0.126; in assay [18], -0.63; in assay [19], -0.0807; in assay [20] it was -0.86. Further, the z-score in assay [4] is -1.06 (inactive); in [12] it was -0.0985.
